Sampled rows, rich in hits. Any-hit rate of the full collection: about 8.8%.
KB-V1 MDR tox = kills drug-selected multidrug resistant KB-V1 cells; KB-V1 MDR cells viability, CellTiter-Glo, 72 h; Potency, µM (highest dose often 46.1 µM), most hits filed as cytotoxic; hit rate 3.4% among 400,000; AID 1347076; further: potency means the concentration at half of the fitted maximal effect; nearly all actives have a fitted effect of over 60% in size
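Cytotoxicity via CellTiter-Glo luminescence after 72 h compound exposure at 37 degrees C. Cells: drug-selected KB-V1 line, DMEM phenol-red free plus 10% FBS. Compounds tested at multiple concentrations; normalized data fitted to concentration-effect curves.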
HT1080 IDH1KD tx = HT-1080 IDH1 knockdown cell toxicity (counter line); HT-1080 IDH1 knockdown viability, ATP luminescence, 48 h; Potency, µM (top dose mostly 46.1 µM), without a hit: at the top dose activity, negative = toxicity, actives largely listed as cytotoxic; hit rate 2% among 360,000;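 further: potency means the concentration at half of the fitted maximal effect; 0% = DMSO wells and -100% = cell-free medium wells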
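Luminescent ATP read-out (CellTiter-Glo, 10 min at room temperature) after 48 h compound exposure at 37 °C gave viability of IDH1-knockdown HT-1080 cells. Activity was normalised to DMSO and cell-free wells, then fitted as concentration-response curves.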
KB-3-1 tox = KB-3-1 parental cell cytotoxicity. KB-3-1 viability, CellTiter-Glo ATP luminescence, 72 h. Potency, µM (doses to about 46.1 µM), hits mostly cytotoxic. hit rate 1.4% among 400,000. AID 1347075; further: potency means the concentration at half of the fitted maximal effect; nearly all actives have a fitted effect of over 60% in size
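72 h, 37 °C compound treatment of KB-3-1 parental cells; CellTiter-Glo added, 10 min, luminescence read. Data corrected against DMSO-only plates and normalized before curve fitting.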
IL-1B inflam inh = inflammasome signaling inhibition, IL-1 beta readout; THP-1 LPS/ATP IL-1B secretion, AlphaLISA, 16 h; hits give low values; activity change, % at 57.5 µM; hit rate 4.7% among 360,000; in the data active means activity change below about -50%; inconclusive means mostly about -30% to -49%
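Secreted IL-1B measured by AlphaLISA bead assay after 16 h compound exposure of THP-1 cells; compounds (final up to 57.5 uM) added 1 h before LPS (250 ng/mL) and ATP (1.25 mM) stimulation; lower signal means less secretion.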
HT1080NT lethal = kills 2HG-producing HT-1080-NT fibrosarcoma cells; HT-1080-NT fibrosarcoma viability, CellTiter-Glo ATP luminescence, 48 h; Potency, µM (series often up to 46.1 µM), for inactives: at the top dose activity, negative = less viability, usual class: cytotoxic; hit rate 1.6% among 360,000;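 further: NT is the 2HG producing partner of a matched IDH1 knockdown line; potency means the concentration at half of the fitted maximal effect; 0% = DMSO-treated cells and -100% = media-only wells without cells; nearly all actives have a fitted effect of over 55% in size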
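HT-1080-NT; 750 cells/well; 5% FBS RPMI; 48 h compound, 37 degrees C; CellTiter-Glo luminescence; curve fitting and curve-class assignment.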
* = called active by the depositor; i = inactive; ? = inconclusive; · = no result given; [ ] = dose if it differs, or a comment. Unless noted, the call rests on the fitted dose curve; in most records, active means well fitted curve in the direction sought with a large enough effect; inconclusive means small, poorly fitted or top-dose-only effect, or another doubt; inactive means no such curve, though single readings can be large; an effect the other way counts as inactive or inconclusive. Unless noted, on the % scale 0 is the no-effect control and ±100 the full control effect.

SMILES | KB-V1 MDR tox | HT1080 IDH1KD tx | KB-3-1 tox | IL-1B inflam inh | HT1080NT lethal
COc1ccccc1-c1cc(C(F)(F)F)nc(S(=O)(=O)CCCC(=O)Nc2cccnc2Cl)n1 | i | 25.9µM* | i | -110.3* | 14.6µM*
N#Cc1c(NCCCO)nc(-c2ccccc2)c2c1CCCC2 | i | -29.0% | i | 14.2 | -15.6%
CCCC1=Nc2cc(C(=O)NCCCOC(C)C)ccc2Sc2ccccc21 | 7.31µM* | 18.4µM* | 4.61µM* | 41.2 | 11.6µM*
NC(=O)c1ncn([C@@H]2O[C@H](CNCc3ccc(-c4cc(C(F)(F)F)ccc4Cl)o3)[C@@H](O)[C@H]2O)n1 | i | -3.3% | i | -11.9 | 1.3%
O=C(COC(=O)c1cc(Cl)ccc1O)NNC(=O)c1ccccc1F | i | 20.2% | i | 15.2 | 5.7%
CC(O)C(NS(=O)(=O)c1ccc(Cl)cc1)C(=O)OCC(=O)c1ccc2c(c1)NC(=O)CO2 (stereo not drawn) | ? | 12.6% | i | 12.7 | 4.0%
O=C(Cc1ccccc1)NCc1ccc(-n2cccc2)cc1 | i | 5.8µM* | ? | 26.1 | 5.17µM*
O=C(Nc1ccc(Oc2c(F)c(F)c(F)c(F)c2F)cc1)OC1CCN2Cc3ccccc3N=C12 (stereo not drawn) | ? | ? | 8.2µM* | -94.9* | ?
CCNc1nc(C#N)nc(NCC)n1 | i | · | i | · | ·
COc1ccc(Nc2nc(N3CCCC3)c3ccccc3n2)cc1 | ? | -15.0% | ? | -101.1* | 1.6%
Cc1ccc2nc(SCc3nc(-c4ccc(Cl)cc4)no3)[nH]c2c1 | i | · | i | · | ·
O=C1CC(c2ccccc2)Cc2[nH]c(=O)c(-c3nc(-c4ccc(Cl)c(Cl)c4)cs3)cc21 (stereo not drawn) | i | · | i | · | ·
FC(F)(F)COc1nc(OCC(F)(F)F)nc(N2CCN(c3ccccc3)CC2)n1 | i | -11.4% | i | -53.5* | 1.3%
COc1cccc(CCN2CCC(CNS(=O)(=O)c3cc(-c4cc(C)no4)ccc3C)CC2)c1 | ? | ? | i | -61.8* | ?
CC(=O)N(Cc1ccc(F)cc1)c1cccc(C)c1C | ? | -13.4% | i | 21.2 | 0.2%
O=C(NCCN1CCNC1=O)c1ccc2sc([C@H]3C[C@H](O)[C@@H](CO)O3)nc2c1 | i | 17.4% | i | -86.2* | 1.2%
CCc1ccc(S(=O)(=O)c2nnn3c2nc(NCCNC(C)=O)c2ccccc23)cc1 | i | 5.1% | i | -63.7* | 28.7%
COc1ccc(NC(=O)CN2C(=O)CCc3cc(S(=O)(=O)N4CCOCC4)ccc32)c(OC)c1 | ? | · | i | · | ·
NCCNc1ccc(C(=O)N2c3ccccc3Sc3ccccc32)cc1[N+](=O)[O-] | 20.6µM* | 16.4µM* | ? | -92.2* | ?
COc1ccc(-c2csc(NC(=O)CSCc3c(C)noc3C)n2)c(OC)c1 | ? | -19.1% | i | -52.9* | -1.4%
O=C(CCl)NCCN1C(=O)S/C(=C\c2cccnc2)C1=O | i | ? | ? | -70.4* | ?
CC(=O)c1ccc(Nc2cc(C)nc3ccc(C)cc23)cc1 | ? | ? | ? | -104.4* | 20.6µM*
O=C1c2cccc3c(N4CCCCC4)ccc(c23)C(=O)N1CCO | ? | -15.3% | i | 0.0 | -17.5%
O=C(N/N=C/c1ccc2c(c1)OCO2)c1cc(-c2ccccc2Cl)nc2ccccc12 | i | 10.0% | i | 24.3 | -1.2%
COCCNC(=O)c1ccc(CN2CCC(Cc3ccccc3)CC2)cc1 | i | 2.4% | i | 1.6 | 11.1%
SMILES | KB-V1 MDR tox | HT1080 IDH1KD tx | KB-3-1 tox | IL-1B inflam inh | HT1080NT lethal
COc1ccc(S(=O)(=O)N2CCOCC2)cc1NS(=O)(=O)c1ccc(F)c(F)c1 | 23.1µM* | -4.7% | i | 17.7 | -4.5%
NC(=S)N/N=C/c1ncc(C(F)(F)F)cc1Cl | i | 5.17µM* | i | -103.1* | 10.3µM*
Cc1cccn2c(=O)c(C=O)c(Sc3ncccn3)nc12 | i | -26.8% | i | -64.8* | -21.9%
COc1ccc(NS(=O)(=O)c2cc(NC(=O)[C@@H](NC(=O)c3ccccc3)C(C)C)ccc2C)cc1 | ? | ? | 8.2µM* | 14.9 | ?
Nc1ccc2nc(-c3ccc(Cl)cc3)[nH]c2c1 | i | 20.6µM* | 18.4µM* | -17.6 | 23.1µM*
Cc1ccc(S(=O)(=O)/N=C(/Sc2ccccc2C(=O)O)c2ccccc2)cc1 | i | 7.4% | ? | 25.2 | 0.1%
O=C(N/N=C/c1ccccc1F)c1csc2c1CCCC2 | i | 1.4% | i | -11.1 | -4.1%
CC(C)C(NC(=S)Nc1ccccc1)C(=O)O (stereo not drawn) | i | 14.6% | i | 9.8 | 14.2%
CC(=O)CC(c1ccccc1)S(=O)(=O)c1ccc([N+](=O)[O-])cc1 (stereo not drawn) | ? | 13.7% | i | -10.4 | 1.0%
CC(C)(C)[C@H]1CCC(=O)N([C@H](CSc2ccccc2)Cc2ccccc2)CC1 | ? | 8.2% | ? | -7.5 | 15.3%
Cc1ccc(S(=O)(=O)N(CC(=O)NCc2ccco2)Cc2ccccc2F)cc1 | 8.2µM* | 10.6% | i | -19.6 | 8.4%
Cc1cccc(-n2c3nc(=O)[nH]c(=O)c-3cc3cc([N+](=O)[O-])ccc32)c1 | 16.4µM* | ? | ? | -100.6* | ?
CN(C)S(=O)(=O)c1ccc(N2CCCC2)c(C(=O)N2CCN(S(=O)(=O)c3ccc(F)c(F)c3)CC2)c1 | i | -0.8% | ? | 9.3 | -1.0%
Cc1cc(C)n(-c2nc(Nc3ccccc3)nc(-n3nc(C)cc3C)n2)n1 | i | 6.5% | i | -2.1 | 9.7%
Cc1ccccc1NC(=O)/C=C/c1cccc(C(F)(F)F)c1 | i | 7.8% | i | -56.9* | -7.4%
O=C(CN1/C(=C(/O)c2ccccc2)C(=O)c2ccccc2S1(=O)=O)c1ccccc1 | 1.46µM* | -16.6% | ? | -8.6 | -23.0%
CCn1nnc(NC(=O)COc2cc(C)ccc2C(C)C)n1 | 14.6µM* | -6.7% | i | 11.4 | 8.2%
COc1ccccc1C(CC(=O)c1ccccc1)C(=O)c1ccccc1 (stereo not drawn) | ? | ? | ? | 10.4 | ?
COc1cc2c(cc1OC)CN(c1ccc3ccccc3n1)CC2 | i | -18.1% | i | -88.9* | -24.3%
Nc1nnc(SCC(=O)Nc2cccnc2Cl)s1 | i | 18.4% | i | -3.6 | 5.2%
Oc1ccc(C=NNC(=S)Nc2cccnc2)nc1 | 3.66µM* | ? | i | 64.2 | ?

Screening data deposited in PubChem BioAssay by National Center for Advancing Translational Sciences (NCATS).
